IEC-6 cytotox: IEC-6 cytotoxicity, counter-screen for KLF5 inhibitors; luminescence viability; inhibition, % at 5 µM; 290,000 compounds, 0.78% hits; AID 1825; in the data active = inhibition above about 22%
APP 5UTR inh: APP translation inhibition; SH-SY5Y APP 5'UTR-luciferase reporter, luminescence; inhibition, % at 2 µM; 190,000 compounds, 0.82% hits;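 active = inhibition above a set limit, derived from the sample mean plus 3 SD, cut at about 45% in these data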
Ba/F3 V617F tox: reduce viability of Ba/F3 cells dependent on JAK2V617F | Ba/F3 EpoR-JAK2V617F viability, ATP luminescence | inhibition, % at 5.6 µM | 220,000 compounds, 1.1% hits | AID 1446;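 active = inhibition above the campaign mean plus 3 SD over all tested compounds, cut at about 24% in these data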;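 also: cytokine-independent growth of Ba/F3 cells driven by EpoR plus mutant JAK2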
KLF5 inhibitor: suppresses KLF5 promoter-driven expression. DLD-1 KLF5 promoter-luciferase reporter, luminescence. inhibition, % at 5 µM. 290,000 compounds, 0.23% hits. AID 1700;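 active = inhibition above a per-plate limit of that plate's mean compound inhibition plus 3 SD, cut at about 60% in these data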;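 also: higher means less KLF5 promoter-driven luciferase light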
aSyn UTR inh: 5' untranslated region of α-synuclein, MLPCN primary screen | alpha-synuclein 5'UTR reporter, inhibitor activity | inhibition, % (tested at 7.5 µM) | 300,000 compounds, 0.82% hits | AID 1813; in the data active = inhibition above about 60%;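 also: H4 neuroglioblastoma cells stably carrying SNCA 5'UTR luciferase fusion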
BaF3 tox: reduces parental Ba/F3 cell viability, JAK2V617F counter-screen; CellTiter-Glo ATP luminescence; inhibition, % at 5.6 µM; 220,000 compounds, 1.1% hits;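 active = inhibition above a per-campaign cutoff, the mean inhibition of all tested compounds plus 3 SD, cut at about 27% in these data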
A number is an active result; 0 = inactive; - = not tested or not shown. Most compounds without a hit are left out; they make up all but 2.2% or so of the library.

SMILES | IEC-6 cytotox | APP 5UTR inh | Ba/F3 V617F tox | KLF5 inhibitor | aSyn UTR inh | BaF3 tox
O=C(c1c(F)cccc1F)N1CCC(n2nnc3cc(C(F)(F)F)ccc32)CC1 | 0 | 0 | 0 | 0 | 0 | 0
O=C(c1cc2ccccc2oc1=O)N(c1ccc(Cl)cc1)C1C=CS(=O)(=O)C1 (stereo not drawn) | 0 | 0 | 0 | 0 | 0 | 0
CN(C)CCn1c(N)nc2ccccc21 | 0 | - | 0 | 0 | 0 | 0
COc1ccc(OC)c(-c2csc(NC(=O)c3ccc4c(c3)OCO4)n2)c1 | 0 | 0 | 0 | 0 | 0 | 0
COc1ccc(CC(=O)NCCS(=O)(=O)N2CCN(c3ccccc3)CC2)cc1 | - | - | - | - | 0 | -
O=C(NNc1c2ccccc2nc2ccccc12)c1ccccc1O | 0 | 0 | 0 | 0 | 0 | 0
Cc1noc(C)c1COc1ccc(CC(=O)NCc2ccccc2)cc1 | 79 | 86 | 72 | 0 | 72 | 73
Cc1ccc(NC(=O)NC2CCCCCCC2)cc1 | 0 | - | - | 0 | - | -
COc1ccc(/C=N/OC(=O)Nc2ccccc2OC)cc1 | 35 | 0 | 0 | 0 | 0 | 0
O=c1c2ccccc2nc(/C=C/c2ccc([N+](=O)[O-])o2)n1CCCO | 0 | 0 | 101 | 0 | 0 | 102
O=C(N/N=C/c1cc(Br)c(Br)s1)c1ccncc1 | 0 | 0 | 0 | 0 | 84.3 | 0
CCOC(=O)c1ccc2c(c1)n(CC)c(/C=C/Nc1ccccc1)[n+]2CC | 0 | 0 | 36 | 0 | 0 | 50
Cc1ccc(C(C)C)c(OCC(=O)N/N=C2\CC(=O)CC(C)(C)C2)c1 | 0 | - | - | 0 | - | -
O=C1N/C(=C/c2ccc(Br)cc2)C(O)=C1C=NCc1ccccc1 | 0 | 58.8 | 0 | 0 | 0 | 0
Cc1ccc2nc(CSc3nc(C)ccc3C#N)[nH]c2c1 | 0 | 0 | 0 | 0 | 79.3 | 0
Nc1nc(F)nc2c1ncn2[C@@H]1O[C@H](CO)[C@@H](O)[C@H]1O | - | - | - | - | 121.7 | -
COc1ccc(-c2cc(=O)c3c(O)c(OC)c(O)cc3o2)cc1 | 0 | 0 | 0 | 0 | 70 | 0
CC(=O)C1=C(O)C(=O)N(c2ccccn2)C1c1cccc(F)c1 (stereo not drawn) | 0 | - | - | 0 | 0 | -
Nc1c(C(=O)NC2CC2)c2nc3ccccc3nc2n1-c1ccc2c(c1)OCO2 | 0 | 0 | 0 | 0 | 0 | 0
CCOc1ccc(N(CC(=O)NC2CCCC2)C(=O)c2ccc(C)s2)cc1 | 0 | - | - | 0 | 0 | -
Cc1c(Cl)sn(-c2ccc(Cl)cc2)c1=O | 0 | 91.9 | 0 | 0 | - | 0
CCCCN(CC)S(=O)(=O)c1ccc(C(=O)Nc2nnc(CSC)o2)cc1 | 46 | 0 | 0 | 0 | 0 | 42
CCc1ccc2[nH]c3nc(N/N=C/c4ccc(O)cc4O)nnc3c2c1 | 0 | - | - | 0 | 0 | -
CCc1nc(N2CCN(Cc3ccc4c(c3)OCO4)CC2)c2oc3ccccc3c2n1 | 0 | 0 | 0 | 0 | 0 | 0
Cc1cc(C)cc(-n2c(C)cc(/C=N/NC(=O)CN(c3c(C)cccc3C)S(C)(=O)=O)c2C)c1 | 0 | 90 | 0 | 0 | 0 | 0
SMILES | IEC-6 cytotox | APP 5UTR inh | Ba/F3 V617F tox | KLF5 inhibitor | aSyn UTR inh | BaF3 tox
COc1cccc(/C=N/Nc2ncnc3c2ncn3Cc2ccccc2)c1O | 0 | 88 | 71 | 0 | 102 | 59
COCCc1nc2ccc(C(=O)N(C)Cc3cccc(-n4cccn4)c3)cc2o1 | 0 | - | - | 0 | 0 | -
Cn1c(-c2cccc([N+](=O)[O-])c2)[n+](C)c2ccccc21 | 0 | 0 | 58 | 0 | 0 | 70
CC1CCCN(c2ncnc3c2cnn3-c2ccc(Cl)cc2)C1 (stereo not drawn) | - | - | - | - | 98 | -
O=C1c2cccc3c([N+](=O)[O-])ccc(c23)C(=O)N1c1ccc(Cl)cn1 | 0 | 78 | 0 | 0 | 0 | 0
CCC1CCCCN1CCCNC(=O)CN1C(=O)COc2ccc(S(=O)(=O)N3CCOCC3)cc21 (stereo not drawn) | 0 | - | - | 0 | 0 | -
Cc1nn(-c2ccccc2Cl)c(Cl)c1/C=N/Nc1nc2ccccc2s1 | 0 | 0 | 0 | 0 | 68.6 | 0
CCOC(=O)c1c(NC(=O)CC)sc2c1CCN(Cc1ccccc1)C2 | 0 | - | - | 0 | 0 | -
O=C(Nc1cnc2ccccc2c1)c1cccnc1 | 0 | 0 | 0 | 0 | 0 | 0
CCOc1cccc(/C=N/NC(=S)Nc2cc(S(=O)(=O)N3CCOCC3)ccc2N2CCOCC2)c1O | 0 | 54.3 | 0 | 0 | 80.8 | 0
CSC(=Nc1cccc(C)c1)NC#N | 0 | 0 | 0 | 0 | 0 | 0
Cc1ccc(-c2nc(N)c3c(-c4ccc(C)cc4)nn(C(C)(C)C)c3n2)cc1 | 0 | 0 | 0 | 0 | 0 | 0
CC(C)CCNc1nc(N)c([N+](=O)[O-])c(NCC2CCCO2)n1 (stereo not drawn) | 0 | 0 | 0 | 0 | 62 | 0
O=c1c(/C=N\NS(=O)(=O)c2ccccc2)coc2ccc(Cl)cc12 | 0 | - | - | 0 | 0 | -
COc1ccc(/C=C/C(=O)Nc2ccccc2C(=O)O)cc1 | 0 | 0 | 0 | 0 | 83 | 0
O=C1/C(=C/c2cccnc2)CCC/C1=C\c1cccnc1 | 0 | 94.9 | 0 | 0 | - | 0
COc1ccc(Cl)cc1NS(=O)(=O)c1c(C)nc2sccn2c1=O | 0 | - | - | 0 | 0 | -
O=C(N/N=C/c1ccc(OC(=O)c2ccc(Br)cc2)cc1)c1ccncc1 | 0 | - | - | 0 | 0 | -
CCOc1cc(Br)c(C(C)NC(=O)c2cccnc2)cc1OCC (stereo not drawn) | - | - | - | - | 0 | -
COc1ccc(-c2c[n+]3c(n2-c2c(C)n(C)n(-c4ccccc4)c2=O)CCCCC3)cc1 | 0 | 0 | 0 | 0 | 0 | 0
CC1=CN2C(=N)/C(=C/c3ccc([N+](=O)[O-])o3)C(=O)N=C2S1 | 0 | 48 | 0 | 0 | 0 | 0
COc1cc(/C=C/C(=O)O)cc(S(=O)(=O)NCc2ccco2)c1OC | 0 | 0 | 0 | 0 | 0 | 90.0
O=C(/C=C/c1c(Cl)cccc1Cl)n1cccn1 | 0 | 0 | 0 | 0 | 0 | 0
CCOc1ccccc1CNC(=O)c1cc2oc3ccccc3c2n1CC | 0 | - | 0 | 0 | 66 | 0
Cc1ccc(/C=C2\SC(=S)N(CCCC(=O)Nc3ccccc3C(=O)O)C2=O)cc1 | 0 | - | - | 0 | 68 | -
SMILES | IEC-6 cytotox | APP 5UTR inh | Ba/F3 V617F tox | KLF5 inhibitor | aSyn UTR inh | BaF3 tox
CC(C)(C)NC(=O)NC(=O)CN1CCN(S(=O)(=O)c2ccc3c(c2)CCCC3)CC1 | - | - | - | - | 0 | -
COc1ccc(F)cc1CSc1nnnn1-c1ccc(O)cc1 | 0 | - | - | 0 | 0 | -
Brc1cccc(-c2nnc3n2CCCCC3)c1 | 0 | 0 | 0 | 0 | 0 | 96
O=C(CCl)NN1C(=O)NC(c2ccccc2)(c2ccccc2)C1=O | 0 | - | - | 0 | 0 | -
Cc1ccccc1NC(=O)C1CCCN1/C=C/C(=O)C(F)(F)F (stereo not drawn) | 0 | 0 | 0 | 0 | 0 | 0
COc1ccc(-c2nnc(NC(=O)c3ccc(S(=O)(=O)N4COCC4(C)C)cc3)o2)cc1 | 0 | 0 | 0 | 0 | 76 | 46
CCCCn1c(N)c(N(Cc2ccccc2OC)C(=O)COc2ccccc2C#N)c(=O)[nH]c1=O | 0 | - | 0 | 0 | 0 | 0
COc1ccc(/C=N/NC(=S)Nc2cccc(C(=O)O)c2)cc1 | 0 | 0 | 0 | 0 | 0 | 0
CC(C)(C)c1ccc(C(=O)N/C(=C\c2cccs2)C(=O)NCc2ccco2)cc1 | 0 | 0 | 0 | 0 | 0 | 0
O=C1NC(=O)/C(=C\c2ccc(OCc3cccc(C(=O)O)c3)c(Cl)c2)N1 | 0 | 0 | 0 | 0 | 70 | 0
